From PubChem BioAssay (NCI)
This is part of a sample that, as a whole, favours compounds with a hit. Of some 79,000 tested, about 15% had one in any assay. Active and inactive are the calls of the source. No stated cut-off is given here; in the data, active means growth inhibition above about 70%; inactive means the rest.

What was measured:
[1] = NCI Yeast Anticancer Drug Screen. Data for the rad50 strain (AID 155);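 further: 0% = growth of vehicle-only cultures of the same strain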; conditions: S. cerevisiae rad50 strain growth inhibition, active compounds read high
Outline: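 Growth of the mutant yeast was measured after compound exposure and referenced to vehicle-treated cultures.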

[2] = NCI Yeast Anticancer Drug Screen. Data for the mec2-1 strain (AID 157); conditions: S. cerevisiae mec2-1 strain, active compounds read high
Outline: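 Cells of the genetically defined mec2-1 yeast strain are incubated with test compound. Inhibition of growth is calculated against vehicle-treated controls.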

[3] = NCI Yeast Anticancer Drug Screen. Data for the sgs1 mgt1 strain (AID 161);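 further: 0% = growth of cultures given vehicle only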; conditions: S. cerevisiae sgs1 mgt1 strain, active compounds read high
Outline: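 Genetically altered yeast, compound exposure, growth inhibition relative to vehicle.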

[4] = NCI Yeast Anticancer Drug Screen. Data for the cln2 rad14 strain (AID 165);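 further: 0% = growth equal to vehicle treated cultures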; conditions: S. cerevisiae cln2 rad14 strain, active compounds read high
Outline: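 The screen exposed genetically defined yeast (cln2 rad14) to test compounds and scored growth inhibition relative to vehicle-treated controls.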

[5] = NCI Yeast Anticancer Drug Screen. Data for the bub3 strain (AID 167); conditions: S. cerevisiae bub3 mutant strain, active compounds read high
Outline: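 Whole-cell yeast assay. The mutant strain was incubated with compounds, and growth inhibition was determined by comparison with vehicle-treated cells.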

[6] = NCI Yeast Anticancer Drug Screen. Data for the mlh1 rad18 strain (AID 175); conditions: S. cerevisiae mlh1 rad18 strain growth inhibition, active compounds read high
Outline: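 Compound-treated yeast growth, normalised to vehicle controls. Strain bears defined DNA repair mutations.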

[7] = at 5.0 µM (retest, dose inferred, filed as 0.5)
[8] = at 50.0 µM (retest, dose inferred, filed as 5.0)

Measured: growth inhibition

O=[N+]([O-])/C=C/c1ccco1
inactive: [1]; [7] 59% | [2]; [7] 9% | [3]; [7] 16% | [4]; [7] 8% | [5]; [7] 3% | [6]; [7] 22%
active: [1]; [8] 99% | [1]; at 50.0 µM 99.5% | [2]; [8] 100% | [2]; at 50.0 µM 99.3% | [3]; [8] 100% | [3]; at 50.0 µM 88.8% | [4]; [8] 99% | [4]; at 50.0 µM 98.5% | [5]; [8] 99% | [5]; at 50.0 µM 98.9% | [6]; [8] 99% | [6]; at 50.0 µM 98.9%

Cc1cc(=O)n(C)c2c(C)cccc12
inactive: [1]; [7] -163% | [1]; [8] -139% | [1]; at 50.0 µM 12.9% | [2]; [7] -47% | [2]; [8] -47% | [2]; at 50.0 µM 15.9% | [3]; [7] -60% | [3]; [8] -57% | [3]; at 50.0 µM 12.4% | [4]; [7] -56% | [4]; [8] -50% | [4]; at 50.0 µM 46.3% | [5]; [7] -73% | [5]; [8] -72% | [5]; at 50.0 µM -2.85% | [6]; [7] -145% | [6]; [8] -107% | [6]; at 50.0 µM 10.2%

CC1(C)CCC[C@@]2(C)C1CC[C@@]1(CO1)[C@@H]2/C=C\C(C=O)CC=O (stereo partly specified)
inactive: [1]; [7] 60% | [2]; [7] 36% | [3]; [7] 59% | [6]; at 50.0 µM -27.4%
active: [1]; [8] 99% | [1]; at 50.0 µM 92.9% | [2]; [8] 100% | [2]; at 50.0 µM 94.2% | [3]; [8] 100% | [3]; at 50.0 µM 94.5% | [4]; [7] 70% | [4]; [8] 100% | [4]; at 50.0 µM 92.7% | [5]; [7] 79% | [5]; [8] 100% | [5]; at 50.0 µM 93.3% | [6]; [7] 87% | [6]; [8] 99%

N#CC(CC(=O)O)C(c1cccc2ccccc12)c1cccc2ccccc12 (stereo unspecified)
inactive: [1]; [7] 10% | [2]; [7] 17% | [3]; [7] 4% | [4]; [7] 4% | [6]; [7] 17%
active: [1]; [8] 99% | [1]; at 50.0 µM 99.1% | [2]; [8] 99% | [2]; at 50.0 µM 98.5% | [3]; [8] 98% | [3]; at 50.0 µM 98.8% | [4]; [8] 99% | [4]; at 50.0 µM 97.6% | [6]; [8] 99% | [6]; at 50.0 µM 99.2%

CN(C)C1CCC2C3CCC4=CC(=O)CCC4(C)C3CCC21C (stereo unspecified)
active: [1]; at 50.0 µM 77.1%
inactive: [1]; [7] 2% | [1]; [8] 28% | [2]; [7] 17% | [2]; [8] 21% | [2]; at 50.0 µM 48% | [3]; [7] 8% | [3]; [8] 39% | [3]; at 50.0 µM 69.5% | [4]; [8] 55% | [4]; at 50.0 µM 47.1% | [5]; [7] 2% | [5]; [8] -63% | [5]; at 50.0 µM 40% | [6]; [7] 2% | [6]; [8] 35% | [6]; at 50.0 µM 51.7%

CCC(=O)Oc1c(Br)c(Br)c(Br)c(Br)c1Br
active: [5]; [8] 86% | [5]; at 50.0 µM 92% | [6]; [8] 84%
inactive: [1]; [7] 8% | [1]; [8] 56% | [1]; at 50.0 µM 29% | [2]; [7] 17% | [2]; [8] 62% | [2]; at 50.0 µM 6% | [3]; [7] 7% | [3]; [8] 50% | [3]; at 50.0 µM 8.45% | [4]; [7] 21% | [4]; [8] 68% | [4]; at 50.0 µM 25.8% | [5]; [7] 56% | [6]; [7] 35% | [6]; at 50.0 µM 19.5%

O=C1C=CC2C(=O)c3ccccc3C(=O)C2=C1 (stereo unspecified)
inactive: [1]; [7] 21% | [2]; [7] 17% | [2]; at 50.0 µM 63.5% | [3]; [7] 4% | [3]; at 50.0 µM 56.9% | [4]; [7] 5% | [4]; at 50.0 µM 66.7% | [5]; [7] 1% | [5]; [8] 55% | [5]; at 50.0 µM 45.5% | [6]; [7] 4% | [6]; [8] 67% | [6]; at 50.0 µM 69.2%
active: [1]; [8] 89% | [1]; at 50.0 µM 73.5% | [2]; [8] 76% | [3]; [8] 72% | [4]; [8] 71%

COC1OC(COC(=O)c2ccccc2)CC1F (stereo unspecified)
active: [1]; at 50.0 µM 93.5% | [2]; at 50.0 µM 94.8% | [3]; at 50.0 µM 94% | [4]; at 50.0 µM 91.8% | [5]; at 50.0 µM 93.3% | [6]; at 50.0 µM 92.2%
inactive: [1]; [7] 16% | [1]; [8] -26% | [2]; [7] -8% | [2]; [8] -22% | [3]; [7] -12% | [3]; [8] -13% | [4]; [7] -24% | [4]; [8] -2% | [5]; [7] 19% | [5]; [8] 26% | [6]; [7] 18% | [6]; [8] -54%

CCCCCCCCCCCCCCCC(=O)N1CC[N+](C)(C)CC1
inactive: [1]; [7] 34% | [2]; [7] 5% | [3]; at 50.0 µM 60% | [4]; [7] 5% | [5]; [7] 16% | [6]; [7] -34%
active: [1]; [8] 99% | [1]; at 50.0 µM 99.3% | [2]; [8] 100% | [2]; at 50.0 µM 99.6% | [3]; [7] 73% | [3]; [8] 99% | [4]; [8] 99% | [4]; at 50.0 µM 98.2% | [5]; [8] 99% | [5]; at 50.0 µM 99.2% | [6]; [8] 99% | [6]; at 50.0 µM 99.5%

C=CCSc1nc2ccc(N3C(=O)C=CC3=O)cc2s1
active: [1]; [8] 99% | [1]; at 50.0 µM 94.7% | [2]; [8] 99% | [2]; at 50.0 µM 98% | [3]; [8] 100% | [3]; at 50.0 µM 97.5% | [4]; [8] 98% | [4]; at 50.0 µM 96.5% | [5]; [8] 99% | [5]; at 50.0 µM 99% | [6]; [7] 85% | [6]; [8] 97% | [6]; at 50.0 µM 97.8%
inactive: [1]; [7] 59% | [2]; [7] 50% | [3]; [7] 51% | [4]; [7] 24% | [5]; [7] 27%
